# Cycloheximide cs – affects cycloheximide protein synthesis inhibition readout, counter-screen; max response, %; actives 12% (n = 300,000); cell reporter, cycloheximide protein synthesis inhibition counterscreen; AID 2314; in the data active = max response mostly above about 13%, no sharp cut-off; inactive = mostly below about 14%; also: read at 38.3 µM for the half of the compounds with a filed dose; 0% is about no effect
# Vaccinia mCherry – inhibitors of vaccinia virus infection (mCherry reporter signal) | Vaccinia virus mCherry reporter infection, fluorescence | Potency, µM (highest dose often 36.5 µM), for the others: at the top dose activity change, negative = inhibition, most hits filed as inhibitors | actives 0.63% (n = 310,000) | AID 720579; calls by dose curve; tested in A549 cells; also: potency is read from the fitted curve at half-maximal effect; % is scaled to controls: 0 for no effect and ±100 for the full control effect; nearly all actives have a fitted effect of over 35% in size
# LASV entry inh – Lassa virus entry inhibition | Lassa virus pseudotype entry inhibition, cell reporter | actives 1.2% (n = 300,000) | Potency, µM (highest dose often 37.9 µM), for inactives: at the highest dose activity change, negative = inhibition, actives largely listed as inhibitors | AID 540256; calls by dose curve; tested in HEK293 cells; also: potency is read from the fitted curve at half-maximal effect; % is scaled to controls: 0 for no effect and ±100 for the full control effect; nearly all actives have a fitted effect of over 50% in size
# Vaccinia Venus – inhibitors of vaccinia virus (Venus reporter). Potency, µM (highest dose often 36.5 µM), for the others: top-dose activity change, negative = inhibition, actives largely listed as inhibitors. AID 720580. actives 0.46% (n = 330,000). Vaccinia virus Venus reporter expression, fluorescence; calls by dose curve; tested in A549 cells; also: potency is read from the fitted curve at half-maximal effect; % is scaled to controls: 0 for no effect and ±100 for the full control effect; nearly all actives have a fitted effect of over 30% in size
# Marburg entry inh – inhibitors of Marburg virus binding or cell entry | Marburg virus pseudotyped entry inhibition, cell reporter | Potency, µM (highest dose often 37.8 µM), for inactives: top-dose activity change, negative = inhibition, most hits filed as inhibitors | actives 1.8% (n = 300,000) | AID 540276; calls by dose curve; tested in HEK293 cells; also: potency is read from the fitted curve at half-maximal effect; % is scaled to controls: 0 for no effect and ±100 for the full control effect
# Shiga toxin inh – inhibitors of Shiga toxin in Vero cells; Vero cells, Shiga toxin protein synthesis inhibition reporter; inhibition, % at 38.7 µM; actives 9.2% (n = 290,000); AID 2315; in the data active = inhibition mostly above about 28%, no sharp cut-off; inactive = mostly below about 43%; also: 0% is about no effect
# * = called active by the depositor; i = inactive; ? = inconclusive; . = no result given; [ ] = dose if it differs, or a comment. This excerpt belongs to a sample that is enriched for hits.
SMILES,Cycloheximide cs,Vaccinia mCherry,LASV entry inh,Vaccinia Venus,Marburg entry inh,Shiga toxin inh
Cc1ccc(N=Cc2c(O)[nH]c3ccccc23)c([N+](=O)[O-])c1,22.2*,?,?,0.9%,?,63.8*
Clc1ccc(CSc2ncn[nH]2)cc1,14.4,i,12.5%,-7.2%,1.0%,45.0
Cc1ccc(CNC(=O)CCC(=O)c2cccs2)cc1,-1.9,.,-2.2%,.,-18.0%,-1.7
CN1CCN(c2ccc(NC(=O)c3cccc(OCc4ccccc4)c3)cc2)CC1,23.2*,.,-17.1%,-22.9%,22.4µM*,59.6*
O=C(CN1C(=O)S/C(=C\c2ccc(Cl)cc2)C1=O)NCCCn1ccnc1,16.6*,.,.,.,.,26.0
Nc1nc(SCc2ccc(Cl)cc2Cl)n[nH]1,20.7*,.,?,-17.3%,?,27.4
COc1ccc(N2CC(NC(=O)COc3ccc4ccccc4c3)CC2=O)cc1OC (stereo unspecified),.,-2.2%,-5.8%[46.1 µM],-11.0%,.,.
Cn1c2ccccc2c2nnc(SCCN3CCOCC3)nc21,15.9*,.,.,.,.,30.1
O=C(Nc1ccc(Cl)c(S(=O)(=O)N2CCOCC2)c1)[C@@H]1CCCN1C(=O)c1cccs1,.,-25.8%,19.7%,-10.2%,12.0%,.
COC(=O)c1ccc(Oc2nc3c(c(=O)n(C)c(=O)n3C)n2C(C)C)cc1,.,-7.6%,-5.9%[46.1 µM],-9.0%,-31.2%[46.1 µM],.
NC(=O)/C(=C/c1ccco1)C(N)=S,1.0,-15.1%,24.0%,-6.3%,-17.8%,-14.3
O=C(NC1CC(=O)N(c2cccc(F)c2)C1)c1ccc(S(=O)(=O)N2CCCC2)cc1 (stereo unspecified),.,-11.9%,-3.9%[46.1 µM],-14.8%,.,.
O=S(=O)(c1ccccc1)N1CC1c1ccccc1 (stereo unspecified),47.1*,-17.0%,?,-12.1%,?,38.1*
Cc1ccc(C(=O)CNc2cccc([N+](=O)[O-])c2)cc1,38.2*,-18.6%,8.1%,-4.6%,0.0%[46.1 µM],90.0*
Oc1ccc(/C=N/N=C/c2ccc(O)cc2)cc1,50.0*,i,19.0%[46.1 µM],-7.9%,?,115.1*
O=C(Nc1cc(Cl)cc(Cl)c1)c1cccc(OC(F)F)c1,14.9*,?,-13.7%,?,-11.9%,17.4
O=C(N/N=C\c1cc(Br)ccc1O)c1ccc(S(=O)(=O)N2CCCCC2)cc1,-1.2,5.01µM*,?,?,?,-10.3
CC(=O)CCc1ccc(OCCCOc2cccc3cccnc23)cc1,28.7*,.,.,.,.,45.6*
Cc1ccc2nc(Cl)c3cc(C(=O)NCCCN4CCCC4)sc3c2c1,-2.0,i,-18.4%[46.1 µM],?,10µM*,-12.4
CCOC(=O)C1(CCOc2ccccc2)CCN(Cc2cccn2-c2ncccn2)CC1,-1.6,i,?,-11.2%,8.91µM*,-2.3
CC(C)(C)c1ccc(C(=O)N/C(=C\c2ccco2)C(=O)Nc2ccccc2C(=O)O)cc1,30.7*,i,-13.4%,-0.9%,19.7%[46.1 µM],60.4*
CNCc1c(OCc2ccccc2)ccc2ccccc12,1.3,-24.7%,?,-10.8%,?,-3.1
CC(=O)C1=CCC(c2ccc(Br)cc2)N(S(=O)(=O)c2ccc(C)cc2)C1 (stereo unspecified),.,31.6%,.,2.1%,.,.
Cc1cc(NC(=O)c2cccc(Oc3ccccc3)c2)n[nH]1,29.1*,.,.,.,.,90.6*
COc1ccc(OCc2cc(C(=O)N3CCCC(O)C3)no2)c2ccccc12 (stereo unspecified),55.4*,-3.4%,-15.6%,-8.8%,0.7%,121.6*
SMILES,Cycloheximide cs,Vaccinia mCherry,LASV entry inh,Vaccinia Venus,Marburg entry inh,Shiga toxin inh
Cc1ccc(C2c3[nH]c4ccccc4c3CCN2C(=O)Nc2ccc(C)c(C)c2)cc1 (stereo unspecified),.,-12.6%,?,-14.2%,.,.
Fc1ccc(-c2csc(Nc3ccccn3)n2)c(F)c1,45.9*,.,.,.,.,39.6*
N#C/C(=C\c1ccc([N+](=O)[O-])cc1)C(=O)Nc1ccccc1O,30.6*,-13.1%,14.3%,-2.9%,?,39.5
CCn1c(SCC(=O)Nc2ccccc2C)nc2nc3c(cc2c1=O)COC(C)(C)C3,-1.4,.,.,.,.,2.6
Cc1cc(C)nc(NS(=O)(=O)c2ccc(NC(=O)C3COc4ccccc4O3)cc2)n1 (stereo unspecified),-5.1,i,-1.0%[46.1 µM],-13.7%,5.1%[46.1 µM],10.9
CCc1nc2ccc(C(=O)Nc3ccc4c(c3)OCO4)cc2nc1CC,27.1*,-0.4%,-17.2%,-12.0%,9.9%,35.0
Cc1cc(/C=C2/NC(=O)N(Cc3ccccc3F)C2=O)c(C)n1C(C)C,5.3,?,-19.7%,-5.7%,?,27.7
Cc1cccc(-n2ncc3c(N4CCOCC4)ncnc32)c1,15.4*,-3.4%,1.64µM*,-22.7%,3.66µM*,-10.9
COc1ccc(OC)c(NC(=O)C2COc3ccccc3O2)c1 (stereo unspecified),9.7,.,15.8%,-23.9%,16.5%,2.7
CC(/C=C/c1ccccc1)=N/NC(=O)C(O)c1ccccc1 (stereo unspecified),9.6,.,-13.7%,.,13.8%,45.1*
